tim23-1 inh: inhibits growth of tim23-1 mutant yeast | S. cerevisiae tim23-1 growth, BacTiter-Glo luminescence, 24 h | inhibition, % at 20 µM | hit rate 1.3% among 330,000;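 active means growth inhibition of the mutant yeast at or above 50%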;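 further: temperature-sensitive mutant grown at 25 °C; plate controls were DMSO-treated mutant yeast for no effect and medium wells lacking yeast for full effect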
TIM10 inh: growth inhibitors of TIM10 yeast strain; inhibition, % at 10 µM; S. cerevisiae TIM10 strain growth, BacTiter-Glo luminescence, 24 h; hit rate 1.4% among 330,000; AID 463195;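 active means inhibition of 40% or more at the single tested concentration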;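 further: wild-type TIM10 isogenic control strain grown at permissive 25 °C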
NLRP3 yeast inh: NALP3 inhibition in yeast | Yeast reconstituted NLRP3/ASC/caspase-1, beta-gal luminescence, 24 h | inhibition, % at 10 µM | hit rate 0.39% among 330,000;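 active means inhibition of 50% or more; inactive means inhibition below 50%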;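 further: plate controls were induced DMSO wells for no effect and uninduced yeast grown without galactose for full effect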
SKKanGAS inh: blocks kanamycin growth of S. pyogenes SKKanGAS strain; hit rate 1.3% among 300,000; AID 1662; inhibition, % at 7.5 µM; BacTiter-Glo, 6 h;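 active means mean replicate score, as percent of positive control median, at least 50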;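 further: strain carries kanamycin resistance gene driven by streptokinase promoter and grows in 40 µg/ml kanamycin; loss of luminescence reflects streptokinase promoter inhibition or plain growth inhibition; 0% = median of DMSO wells and 100% = positive control at its reference dose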
NALP1 inh: blocks the NALP1 inflammasome reconstituted in yeast; S. cerevisiae NALP1/ASC/caspase-1 growth, X-gal OD620, 72 h; inhibition, % at 10 µM; hit rate 0.61% among 280,000; AID 2071; in the data active means inhibition mostly above about 24%, no sharp cut-off; inactive means mostly below about 32%
tim10-1 inh: tim10-1 yeast growth inhibition | S. cerevisiae tim10-1 ts strain growth, BacTiter-Glo, 24 h | inhibition, % at 20 µM | hit rate 2.2% among 330,000;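 active means inhibition of at least 40%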;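 further: mutant grown at 25 °C; 0% = DMSO wells with yeast and 100% = wells holding no yeast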
tim10-1 confirm: confirmation of tim10-1 mutant yeast growth inhibitors; S. cerevisiae tim10-1 ts strain growth, BacTiter-Glo, 24 h; shares compounds with tim10-1 inh; hit rate 56% among 7,400; inhibition, % at 20 µM;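 active means inhibition of yeast growth at or above a set limit in either of two repeat tests at 20 µM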;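 further: tim10-1 mutant grown at permissive 25 °C to find synthetic lethal compounds; 0% = DMSO yeast wells and 100% = medium wells without yeast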
* marks the source's active call; other numbers are inactive results; · = no result shown. An excerpt weighted towards active compounds, which were near 4.9% of everything screened.

SMILES	tim23-1 inh	TIM10 inh	NLRP3 yeast inh	SKKanGAS inh	NALP1 inh	tim10-1 inh	tim10-1 confirm
Cc1noc(C)c1NC(=O)N(C)C[C@H]1Oc2ccc(NS(=O)(=O)c3cn(C)cn3)cc2C(=O)N([C@H](C)CO)C[C@@H]1C	-3	-7	8	·	·	-7	·
Cc1cc(C(F)(F)F)n2nc(-c3cnn(C)c3C(F)(F)F)c(Br)c2n1	43	23	11	-6	9	41*	30
O=C(N/N=C/c1ccc(O)c2ncccc12)c1cccc(Br)c1	15	10	-56	15	5	52*	19
O=c1c2[nH]c3ccc(F)cc3c2nc2n1CCCS2	32	18	29	0	12	41*	23
O=C(COC(=O)c1ccc[nH]c1=O)NCCCc1ccccc1	15	1	-3	·	·	0	·
CCCN1C(=O)/C(=N\OCC(=O)NC23CC4CC(CC(C4)C2)C3)c2ccccc21	47	19	14	-7	38	42*	22
COc1cc(/C=N/O)cc(Br)c1OCc1ccc(Cl)cc1	-5	20	16	4	20	44*	28
O=C1CCC(C(=O)N2CCN(c3cnccn3)CC2)CN1CCc1ccc(Cl)cc1 (stereo not given)	11	8	0	-3	16	11	·
CCc1ccc(N2CC(C(=O)NC3CCCCC3C)CC2=O)cc1 (stereo not given)	21	-11	22	4	6	26	·
COc1cc(/C=C/c2nc3ccccc3s2)cc(OC)c1O	37	32	17	0	9	44*	27
Cc1c(C(=O)NC2CC2)oc2ccc(S(=O)(=O)N3CCCCCC3)cc12	46	27	1	-6	13	49*	38*
Oc1ccc(-c2nccc(-c3ccc(Cl)cc3Cl)n2)cc1	26	37	-11	3	-2	42*	34*
C=C(C)COc1ccc(-c2[nH]ncc2-c2ccccc2OC)c(O)c1	25	11	8	13	-11	39	·
O=S(=O)(Nc1ncccc1O)c1ccc(Cl)cc1	11	7	6	-5	2	8	·
COc1ccccc1-c1nnc2sc(C3CCCCC3)nn12	32	2	47	·	14	43*	22
COc1ccc(OC)c(/C=C2\SC(N3CCCC(C)C3)=NC2=O)c1 (stereo not given)	41	11	2	18	13	43*	28
CCC(C)(C)n1nnnc1C(c1ccc(C)cc1)N1CCC(C)CC1 (stereo not given)	45	38	-13	10	-3	41*	36*
O=C(CN1C(=O)NC2(CCc3ccccc32)C1=O)NCc1ccc(Cl)cc1 (stereo not given)	-8	-12	2	·	·	-5	·
Cc1ccc(-n2[nH]c(C)c(/C=N/Nc3ccc([N+](=O)[O-])cc3[N+](=O)[O-])c2=O)cc1	34	24	23	24	15	49*	35*
Cc1ccc(-c2cnc(-c3ccncc3)o2)cc1	-1	24	-6	2	15	9	·
CC(Nc1cccc([N+](=O)[O-])c1)C(=O)Nc1ccc(S(=O)(=O)N2CCCC2)cc1 (stereo not given)	13	5	-5	·	·	14	·
COc1cc2c(C(=O)N3CCN(C)CC3)c(C)n(-c3ccccc3)c2cc1Br	21	20	3	-7	1	50*	27
COc1ccc(C(OC(=O)c2ccco2)C(=O)NC2CCCC2)cc1OC (stereo not given)	7	5	-1	4	3	-19	·
C=C(C)Cc1c(C)c(C#N)c2nc3ccccc3n2c1NCCCN(C)C	8	-4	4	0	21	10	·
O=C(NC(CC(=O)N1CCN(c2ccccc2O)CC1)c1ccccc1)c1ccccc1Cl (stereo not given)	3	1	17	·	·	-4	·
CN(C)C=Nc1ncc2c3ccccc3n(Cc3ccccc3)c2c1C#N	3	6	10	-11	14	12	·
OC1(C#Cc2c(-c3ccsc3)oc3ccc(N4CCOCC4)cc23)CCCCC1	31	24	-1	50*	·	41*	5
C=CCC1Cc2c(cccc2[N+](=O)[O-])C(CC=C)N1 (stereo not given)	33	18	-7	1	-3	49*	22
Cc1ccccc1-c1nc2ccccc2c(=O)n1/N=C/c1ccccc1[N+](=O)[O-]	46	10	17	3	-7	44*	31

Screens deposited in PubChem by several laboratories.
